Screening results: PubChem, National Center for Advancing Translational Sciences (NCATS)
Pf growth 96h: Primary qHTS for delayed death inhibitors of the malarial parasite plastid, 96 hour incubation; P. falciparum luciferase reporter growth, 96 h; Potency, µM (series often up to 28.7 µM), most hits filed as inhibitors; 320,000 compounds, 6.9% hits; active = well fitted inhibition curve with a large enough effect; inconclusive = small, poorly fitted or top-dose-only effect, or another doubt; inactive = no such curve, though single readings can be large or run the other way
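Readout is luminescence from an integrated firefly luciferase in P. falciparum. Red cells, 2% hematocrit and 0.05% parasitemia final, were cultured with compound through two parasite generations (96 hours) at 37 C, 5% CO2.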
NS1 inh: qHTS Assay for Inhibitors of Influenza NS1 Protein Function | Potency, µM (top dose mostly 46.1 µM) | 270,000 compounds, 0.4% hits; note: actives are rising curves; nearly all actives have a fitted effect of over 50% in size
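In this qHTS, NS1 from influenza A is expressed in budding yeast, where it slows growth. Cells are switched from glucose to 2% galactose medium (pH 6.0, -URA), treated with compound, and growth recovery is read at OD600.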
Pf growth 48h: Primary qHTS for delayed death inhibitors of the malarial parasite plastid, 48 hour incubation. P. falciparum luciferase growth in erythrocytes, 48 h. Potency, µM (titrated, usually from 28.7 µM), usual class: inhibitors. 310,000 compounds, 5.9% hits; active = well fitted inhibition curve with a large enough effect; inconclusive = small, poorly fitted or top-dose-only effect, or another doubt; inactive = no such curve, though single readings can be large or run the other way
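First compound was added to culture medium, then infected red cells at 0.1% parasitemia and 2% hematocrit (final). After incubation at 37 C under 5% CO2, luciferase detection reagent was dispensed and light output recorded.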
Cycloheximide cs: Cycloheximide Counterscreen for Small Molecule Inhibitors of Shiga Toxin; cell reporter, cycloheximide protein synthesis inhibition counterscreen; max response, %; 300,000 compounds, 12% hits; in the data active = max response mostly above about 13%, no sharp cut-off; inactive = mostly below about 14%; note: read at 38.3 µM for the half of the compounds with a filed dose
SARS PLP yeast: qHTS of Yeast-based Assay for SARS-CoV PLP; S. cerevisiae expressing SARS-CoV PLpro, growth rescue; Potency, µM (doses to about 32.9 µM), usual class: activators; 330,000 compounds, 0.19% hits; AID 485353, 2010; note: nearly all actives have a fitted effect of over 55% in size
Shiga toxin inh: A qHTS for Small Molecule Inhibitors of Shiga Toxin. Vero cells, Shiga toxin protein synthesis inhibition reporter. inhibition, % at 38.7 µM. 290,000 compounds, 9.2% hits; in the data active = inhibition mostly above about 28%, no sharp cut-off; inactive = mostly below about 43%
Numbers stand for hits; – = inactive; ? = inconclusive; · = no result given; [ ] = another dose, or the depositor's remark. Hits are enriched below; roughly 21% of the tested compounds scored in any of these assays. Unless noted, calls come from the whole dose curve.

SMILES	Pf growth 96h	NS1 inh	Pf growth 48h	Cycloheximide cs	SARS PLP yeast	Shiga toxin inh
c1ccc(C[C@H]2CNCCN2CCc2cccc3ccccc23)cc1	?	·	?	·	–	·
Cc1onc(-c2ccccc2Cl)c1C(=O)NC(=S)NCCc1ccccc1	–	–	–	–	–	–
Cc1cc(C)cc(N(CCC#N)C(=O)CSc2nc3ccccc3c(=O)[nH]2)c1	·	·	·	·	–	·
Cc1ccc(NS(=O)(=O)c2ccc3c(c2)NC(=O)CCS3)cc1F	–	–	9.3µM	–	–	–
C=CCNC(=S)/N=c1/ccccn1CCC	–	–	–	–	–	–
Brc1c(OCCOCCn2cncn2)ccc2ccccc12	?	–	–	20	–	27
CN1C(=O)C(Cl)(Cl)C(=O)c2ccccc21	–	–	–	18	–	–
O=C(COc1coc(CN2CCN(c3ccccc3)CC2)cc1=O)NC1CCCCC1	?	·	12µM	·	–	·
COC(=O)C(Cc1ccccc1)NC(=S)NC(=O)c1ccccc1 (stereo not drawn)	–	·	–	–	–	–
CN(C(=O)c1cccc(NC(=O)Cc2cccc([N+](=O)[O-])c2)c1)C1CC1	·	·	·	·	–	·
Cn1cccc1CNC(=O)Nc1ccccc1	–	–	·	43	–	52
CC(C)COC(=S)Nc1ccccc1	–	–	·	32.0	–	–
CN(C)c1ccc(/C=N/N2CCN(c3ccccn3)CC2)cc1	–	–	–	34	–	91
O=C(COC(=O)C1C2CC3OC(=O)C1C3C2)Nc1ccc(Br)cc1 (stereo not drawn)	–	–	–	–	–	–
O=C(c1ccco1)N1CCN(c2cc(N3CCOCC3)c(F)cc2[N+](=O)[O-])CC1	?	–	–	–	–	–
Cc1ccc(C(=O)N(Cc2cccnc2)Cc2cc3cc(C)ccc3n3nnnc23)cc1	–	–	?	–	–	–
O=[N+]([O-])c1cc([N+](=O)[O-])c(Oc2cc(Cl)cc(Cl)c2)cc1NN1CCCCC1	–	·	–	·	–	·
CCOC(=O)C1=NNC2C(=O)N(C3CCCCC3)C(=O)C12 (stereo not drawn)	–	–	–	–	–	–
CCOc1ccc(CN(C)C(=O)CN2C(=O)NC3(CCCc4ccccc43)C2=O)cc1 (stereo not drawn)	1.17µM	·	?	·	–	·
C[C@@H](N)C(=O)NC[C@H]1O[C@@H](n2cnc3c(N)ncnc32)[C@H](O)[C@@H]1O	·	·	·	·	–	·
CCOc1ccc(OCCSc2nc3ccccc3o2)cc1	·	–	–	15	–	–
C/C(=N\O)c1ccc(N2C(=O)C3CC=C(Cl)CC3C2=O)cc1 (stereo not drawn)	5.2µM	–	–	37	–	80
CCOC(=O)Cc1c(C)nc2cc(-c3ccc(Cl)cc3)[nH]n2c1=O	?	–	–	–	–	–
COc1ccc(C(=O)NC2CCCCCC2)cc1S(=O)(=O)N1CCCc2ccccc21	10µM	–	·	–	–	–
O=c1[nH]c2cc3c(cc2cc1CN(Cc1nnnn1CC1CCCO1)C1CCCC1)OCO3 (stereo not drawn)	10µM	–	–	–	–	–
SMILES	Pf growth 96h	NS1 inh	Pf growth 48h	Cycloheximide cs	SARS PLP yeast	Shiga toxin inh
CCOC(=O)c1cccc(NC(=O)c2cccs2)c1	·	–	·	–	–	–
COc1ccc(N(CC(O)CN2CCOCC2)S(=O)(=O)c2ccccc2)cc1 (stereo not drawn)	?	–	–	–	–	–
Cc1nc(SCc2cccc(Oc3ccccc3)c2)n[nH]1	?	–	–	46	–	–
S=C(NCc1ccco1)Nc1cc(-c2ccccc2)[nH]n1	–	–	–	28.3	–	98.0
Oc1ccc(NCc2cccs2)cc1	?	–	?	24	–	–
CN(C)CCCN(C(=O)c1ccc(N2C(=O)CCC2=O)cc1)c1nc2c(F)cccc2s1	–	·	–	–	–	–
C[C@]12CC[C@@H](O)CC1=CCC1C2CC[C@]2(C)C(=O)[C@H](F)CC12 (stereo partly drawn)	·	·	·	·	–	·
CCOc1ccc(NC(=S)N2CCN(S(=O)(=O)c3ccc(C)cc3)CC2)cc1	?	–	?	–	–	–
CC1=CC(=NOC(=O)/C=C/c2ccccc2)C=C(C)C1=O	–	–	?	12.6	–	–
COCCNC(=O)c1cn(CCOC)c(=O)c2c1c1ccccc1n2C	?	–	–	–	–	–
O=C(NCC1CCN(Cc2ccc(F)cc2)CC1)C1CCCN(c2ncnc3c2nc2n3CCCCC2)C1 (stereo not drawn)	9.28µM	–	?	–	–	–
Cc1ccccc1C(=O)Oc1ccc(-c2csnn2)cc1	–	–	–	21.7	–	–
O=CNC(Cc1ccccc1)C(=O)O (stereo not drawn)	?	–	·	–	–	–
